# Measured values reported in PubChem BioAssay (EPA / NIEHS).
# Where “and” joins values, the source holds several entries; their conditions need not be identical. Equal values may be shown once. Calls of active or inactive are those of the source. Rule for the calls: active = hit-call score of the fitted dose curve at least 0.9, where 1 is the maximum; inactive = score below 0.9.
# Biological target: Paired box protein Pax-6 (Homo sapiens) (UniProt P26367)
# Test: ATG_Pax6_CIS: Attagene CIS-FACTORIAL HepG2 Assay for human Paired Box 6 (PAX6) (AID 2282956)
# Conditions: HepG2 CIS-FACTORIAL PAX6 reporter transcription, RNA readout; actives raise or lower the signal
# Protocol: ATG_CIS is a cell-based, multiplexed-readout assay that uses HepG2, a human liver cell line, with measurements taken at 24 hours after chemical dosing in a 24-well plate.ATG_Pax6_CIS is one of 52 assay component(s) measured or calculated from the ATG_CIS assay. It is designed to make measurements of mRNA induction, a form of inducible reporter, as detected with fluorescence intensity signals by Reverse transcription polymerase chain reaction (RT-PCR) and Capillary electrophoresis technology.Data from the assay component ATG_Pax6_CIS was analyzed into 1 assay endpoint. This assay endpoint, ATG_Pax6_CIS, was analyzed with bidirectional fitting relative to DMSO as the negative control and baseline of activity. Using a type of inducible reporter, measures of mRNA for gain or loss-of-signal activity can be used to understand the reporter gene at the transcription factor-level as they relate to the gene PAX6. Furthermore, this assay endpoint can be referred to as a primary readout, because this assay has produced multiple assay endpoints where this one serves a reporter gene function. To generalize the intended target to other relatable targets, this assay endpoint is annotated to the dna binding intended target family, where the subfamily is paired box protein.
# Human liver HepG2 cells are transiently transfected with multiple reporter transcription units (MRTUs) in 6-well plates using FuGene 6 reagent (Roche; 3 ml FuGene/1 mg DNA). The MRTU constructs are regulated by a cis-regulating element (promoter). […] A major difference between the CIS and TRANS system is that in CIS activities of endogenous TFs are measured, whereas the TRANS assay evaluates changes in activities of exogenous, chimeric NR-Gal4 proteins. […] At the end of 24 hour incubation, total RNA was isolated using TriZol reagent (Invitrogen). The isolated RNA is then reverse-transcribed using oligo(dT) primer and Mo-MLV reverse transcriptase (Invitrogen) with DNAse I (Ambion) treatment for 30 min. The one-tenth of the produced cDNA was amplified by PCR using Taq DNA polymerase (Invitrogen) and two reporter sequence-specific primers. The PCR products were fluorescently labeled by primer extension with 6-arboxyfluorescein (6-FAM) 5'-labeled reporter sequence-specific primer (2 min at 95 C, 20 s at 68 C and 10 min at 72 C) and these products were digested with 5U of HpaI (New England Biolabs) for 2h at 37 C. The fragments were purified using Qiaquick PCR columns (Qiagen), analyzed on an ABI 3130xL genetic analyzer (Applied Biosystems) with peak positions identified by using a set of X-rhodamine (ROX)-labeled MapMarker1000 molecular weight standards (BioVentures). The raw capillary electrophoresis data was processed using Attagraph software (Attagene).
# Sequence of Paired box protein Pax-6 (Homo sapiens) (P26367 whole entry, looked up): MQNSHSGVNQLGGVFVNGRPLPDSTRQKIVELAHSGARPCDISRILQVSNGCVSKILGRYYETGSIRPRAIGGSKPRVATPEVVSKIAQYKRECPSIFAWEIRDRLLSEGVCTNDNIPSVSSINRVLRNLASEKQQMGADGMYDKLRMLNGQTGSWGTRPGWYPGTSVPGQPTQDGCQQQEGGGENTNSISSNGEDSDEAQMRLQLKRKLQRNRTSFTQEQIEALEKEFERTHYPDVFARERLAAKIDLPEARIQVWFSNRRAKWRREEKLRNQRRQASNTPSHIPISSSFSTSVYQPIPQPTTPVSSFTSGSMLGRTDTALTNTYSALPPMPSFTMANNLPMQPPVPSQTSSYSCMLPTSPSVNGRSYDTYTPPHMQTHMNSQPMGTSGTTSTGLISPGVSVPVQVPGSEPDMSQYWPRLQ
Compound,outcome,AC50
C=COC(=O)C(C)(C)CCCCCC,inactive,–
Cc1ccccc1OCC(=O)O,inactive,–
CCC(=O)C=Cc1ccc(OC)cc1,inactive,–
CCOC(C)=O,inactive,–
Nc1cc(Cl)c(-c2cc(Cl)c(N)cc2Cl)cc1Cl,inactive,–
Cn1sccc1=O,–,159 µM (active)
Cc1ccc(C(=O)c2ccccc2)cc1,inactive,–
C[N+](C)(CCCNS(=O)(=O)CCC(F)(F)C(F)(F)C(F)(F)C(F)(F)C(F)(F)C(F)(F)F)CC(=O)[O-],inactive,–
Oc1c(Cl)cc(Cl)cc1Sc1cc(Cl)cc(Cl)c1O,inactive,–
CCC1CO1 (stereo not given),inactive,–
FCOC(C(F)(F)F)C(F)(F)F,inactive,–
CCCCCCCCCCCC,inactive,–
COc1ccc(C#N)cc1,inactive,–
FC(OC(F)(F)C(F)(F)C(F)(F)F)C(F)(F)F (stereo not given),inactive,–
CN(Cc1cnc2nc(N)nc(N)c2n1)c1ccc(C(=O)N[C@@H](CCC(=O)O)C(=O)O)cc1,inactive,–
O=C1OC(=O)c2cc(-c3ccc4c(c3)C(=O)OC4=O)ccc21,inactive,–
O=C(O)C(F)(F)OC(F)(F)C(F)(F)OC(F)(F)C(F)(F)OC(F)(F)C(F)(F)C(F)(F)C(F)(F)F,–,25.9 µM (active) and 29.1 µM (active)
COc1cccc(O)c1,inactive,–
O=C(O)CN(CCCN(CC(=O)O)CC(=O)O)CC(=O)O,inactive,–
CCCCCCCCCCCCCCCCCC[N+](C)(C)Cc1ccccc1,inactive,–

Compound,outcome,AC50
C/C=C/C(=O)C1=C(C)CCCC1(C)C,–,39.7 µM (active)
CCOC(OCC)C(=O)c1ccccc1,inactive,–
OCCN1CN(CCO)CN(CCO)C1,–,173 µM (active)
C[C@]12CC[C@@H]3c4ccc(O)cc4CC[C@H]3[C@@H]1CC[C@@H]2OC(=O)CCC1CCCC1,inactive,–
O=C(c1ccccc1)c1ccccc1,inactive,–
O=C(c1cc(O)c(O)c(O)c1)c1ccc(O)c(O)c1O,inactive,–
CC(=O)Nc1ccc(O)cc1,inactive,–
CCO[Si](CCC1CCC2OC2C1)(OCC)OCC (stereo not given),inactive,–
O=C(CC(=O)C(F)(F)C(F)(F)C(F)(F)F)c1cccs1,inactive,–
O=C(O)CCC(F)(F)C(F)(F)C(F)(F)C(F)(F)C(F)(F)F,inactive,–
CC(=O)CC(C)C,inactive,–
C=CC(=O)OCCC(F)(F)C(F)(F)C(F)(F)C(F)(F)C(F)(F)C(F)(F)F,inactive,–
CN(C)c1ccc(C(=C2C=CC(=[N+](C)C)C=C2)c2ccccc2)cc1,–,1.43 µM (active) and 1.44 µM (active)
CC(=O)Nc1ccc(S(N)(=O)=O)cc1,inactive,–
Cc1ccccc1C(OCCN(C)C)c1ccccc1 (stereo not given),inactive,–
CCc1cccc(CC)c1N(COC)C(=O)CS(=O)(=O)O,inactive,–
COC1=CC(=O)C[C@@H](C)[C@]12Oc1c(Cl)c(OC)cc(OC)c1C2=O,inactive,–
O=C(O)C(=O)O,inactive,–
Oc1ccc(Cc2ccccc2O)cc1,inactive,–
O=C1c2ccccc2C(=O)c2c(O)c(O)cc(O)c21,inactive,–
